Experimental data: the supplement of paper PMC6555819

Columns and labels:
Assay in all cases: PBM binding z-score (relative to random genomic background probes); higher = stronger binding; sequences stand for … in GC…GCGATTGACAGCGTAGAATGAAGG
[1] = tested on: FXR:RXRa (NR concentration 270 nM, RXRa partner concentration 90 nM)
Outline: (§1)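 On custom Agilent 4×180K arrays, double-stranded probes with 34-nt variable regions carried direct-repeat seeds, single-nucleotide variants, half-site ablations or random human genomic background. Ligand-free nuclear receptor dimers were applied for 1 h, and binding was read with antibodies against each partner (one per run). Binding z-scores come from regression-normalized fluorescence, with the random background probes as reference.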

[2] = tested on: LXRa:RXRa (NR concentration 270 nM, RXRa partner concentration 90 nM)
Outline: as §1

[3] = tested on: LXRa homodimer (NR concentration 270 nM)
Outline: as §1

[4] = tested on: LXRb:RXRa (NR concentration 270 nM, RXRa partner concentration 90 nM)
Outline: as §1

[5] = tested on: LXRb homodimer (NR concentration 270 nM)
Outline: as §1

[6] = tested on: PPARa:RXRa (NR concentration 270 nM, RXRa partner concentration 90 nM)
Outline: as §1

[7] = tested on: PPARg:RXRa (NR concentration 180 nM, RXRa partner concentration 90 nM)
Outline: as §1

[8] = tested on: PPARg:RXRa 270nM:90nM, anti-RXR (NR concentration 270 nM, RXRa partner concentration 90 nM)
Outline: as §1

[9] = tested on: PPARg:RXRa 30nM:10nM, anti-RXR (NR concentration 30 nM, RXRa partner concentration 10 nM)
Outline: as §1

[10] = tested on: PPARg:RXRa 90nM:30nM, anti-RXR (NR concentration 90 nM, RXRa partner concentration 30 nM)
Outline: as §1

Which results are given for CCGACTGGGGCACAGGTTACCATACTCAGTACGA?
PBM binding z-score [1]: 0.0382; PBM binding z-score [2]: 0.072; PBM binding z-score [3]: -0.0129; PBM binding z-score [4]: 0.247; PBM binding z-score [5]: -0.88; PBM binding z-score [6]: 2.71; PBM binding z-score [7]: 6.11; PBM binding z-score [8]: 5.67; PBM binding z-score [9]: 4.13; PBM binding z-score [10]: 6.28

For CCGACTGGGGCAGAAACGTTACCATACCATCCGG, which PBM binding z-score [1] is on record?
The PBM binding z-score was -0.564.

And the PBM binding z-score [2]?
Its PBM binding z-score is -0.949.

What about the PBM binding z-score [3] of the same sequence?
Its PBM binding z-score is -0.452.

What about the PBM binding z-score [4] of the same sequence?
The PBM binding z-score was -0.779.

And the PBM binding z-score [5]?
The PBM binding z-score was -0.864.

What about the PBM binding z-score [6] of the same sequence?
Its PBM binding z-score is -1.

And the PBM binding z-score [7]?
Its PBM binding z-score is 0.724.

What about the PBM binding z-score [8] of the same sequence?
Its PBM binding z-score is -0.373.

What about the PBM binding z-score [9] of the same sequence?
The PBM binding z-score was -0.314.

What about the PBM binding z-score [10] of the same sequence?
Its PBM binding z-score is -0.369.

With CGTCCAAGGTCAGAGGAGGTCAGTGAAGACAGAT as the sequence, how does the PBM binding z-score [1] read?
Its PBM binding z-score is 6.02.

And the PBM binding z-score [2]?
The PBM binding z-score was 5.57.

And the PBM binding z-score [3]?
The PBM binding z-score was 2.4.

What about the PBM binding z-score [4] of the same sequence?
Its PBM binding z-score is 4.09.

And the PBM binding z-score [5]?
Its PBM binding z-score is -0.0595.

And the PBM binding z-score [6]?
Its PBM binding z-score is 4.82.

And the PBM binding z-score [7]?
Its PBM binding z-score is 3.53.

And the PBM binding z-score [8]?
The PBM binding z-score was 3.88.

And the PBM binding z-score [9]?
The PBM binding z-score was 0.854.

What about the PBM binding z-score [10] of the same sequence?
Its PBM binding z-score is 2.48.

CCAGACAGGTGAGAAGTTAACTCAGCCTCGATTA was tested. Which PBM binding z-score [1] did it give?
Its PBM binding z-score is -0.198.

What about the PBM binding z-score [2] of the same sequence?
The PBM binding z-score was -0.285.

What about the PBM binding z-score [3] of the same sequence?
The PBM binding z-score was -0.173.

What about the PBM binding z-score [4] of the same sequence?
The PBM binding z-score was 0.0436.

And the PBM binding z-score [5]?
The PBM binding z-score was -0.306.

What about the PBM binding z-score [6] of the same sequence?
Its PBM binding z-score is 0.706.

And the PBM binding z-score [7]?
The PBM binding z-score was 0.596.

What about the PBM binding z-score [8] of the same sequence?
Its PBM binding z-score is 1.25.

And the PBM binding z-score [9]?
The PBM binding z-score was -0.0978.

And the PBM binding z-score [10]?
Its PBM binding z-score is 0.58.

How did the PBM binding z-score [1] turn out when TCTTCTAGATCAACAGGAGGTTAAGAAAGATCGA was run?
Its PBM binding z-score is 0.645.

And the PBM binding z-score [2]?
The PBM binding z-score was 1.25.

What about the PBM binding z-score [3] of the same sequence?
The PBM binding z-score was 0.194.

And the PBM binding z-score [4]?
Its PBM binding z-score is 0.772.

And the PBM binding z-score [5]?
Its PBM binding z-score is 0.728.

What about the PBM binding z-score [6] of the same sequence?
The PBM binding z-score was 1.24.

And the PBM binding z-score [7]?
The PBM binding z-score was 0.0258.

And the PBM binding z-score [8]?
The PBM binding z-score was 1.94.

And the PBM binding z-score [9]?
Its PBM binding z-score is 3.46.

And the PBM binding z-score [10]?
Its PBM binding z-score is 2.67.

Which results are given for TAGCCTAGGTCATTCAGGGGCCAGTATTGAAAGC?
PBM binding z-score [1]: 4.17; PBM binding z-score [2]: 3.5; PBM binding z-score [3]: 0.907; PBM binding z-score [4]: 3.03; PBM binding z-score [5]: 0.763; PBM binding z-score [6]: 3.43; PBM binding z-score [7]: 1.63; PBM binding z-score [8]: 2.22; PBM binding z-score [9]: 0.291; PBM binding z-score [10]: 1.32

What does the source list for TAGCCTACGTCATTCAGGGGCCAGTATAGAAAGC?
PBM binding z-score [1]: -0.632; PBM binding z-score [2]: -0.447; PBM binding z-score [3]: -0.497; PBM binding z-score [4]: 0.157; PBM binding z-score [5]: -0.0304; PBM binding z-score [6]: -0.0175; PBM binding z-score [7]: 0.374; PBM binding z-score [8]: -0.279; PBM binding z-score [9]: -0.505; PBM binding z-score [10]: -0.468

Which results are given for CCGACTGGTGCAAAGGTTACCATACTCAGTACGA?
PBM binding z-score [1]: 0.595; PBM binding z-score [2]: 1.59; PBM binding z-score [3]: 0.244; PBM binding z-score [4]: 1.89; PBM binding z-score [5]: -0.483; PBM binding z-score [6]: 3.86; PBM binding z-score [7]: 6.69; PBM binding z-score [8]: 6.67; PBM binding z-score [9]: 4.73; PBM binding z-score [10]: 6.75

With AGAATGAGGTTACCATAGATCAGGGAAACGCTTG as the sequence, how does the PBM binding z-score [1] read?
The PBM binding z-score was 1.71.

And the PBM binding z-score [2]?
Its PBM binding z-score is 6.81.

What about the PBM binding z-score [3] of the same sequence?
Its PBM binding z-score is -0.421.

What about the PBM binding z-score [4] of the same sequence?
The PBM binding z-score was 3.61.

What about the PBM binding z-score [5] of the same sequence?
Its PBM binding z-score is -0.0924.

What about the PBM binding z-score [6] of the same sequence?
Its PBM binding z-score is 3.14.

And the PBM binding z-score [7]?
The PBM binding z-score was 2.41.

What about the PBM binding z-score [8] of the same sequence?
The PBM binding z-score was 2.09.

What about the PBM binding z-score [9] of the same sequence?
The PBM binding z-score was 0.706.

What about the PBM binding z-score [10] of the same sequence?
The PBM binding z-score was 1.29.

Which PBM binding z-score [1] does the source give for CAAACTAGGTAACGAAAGGTCAAAGTCGAATGAC here?
Its PBM binding z-score is 4.96.

What about the PBM binding z-score [2] of the same sequence?
Its PBM binding z-score is 7.4.

And the PBM binding z-score [3]?
Its PBM binding z-score is 6.74.

And the PBM binding z-score [4]?
Its PBM binding z-score is 6.41.

And the PBM binding z-score [5]?
The PBM binding z-score was 2.26.

And the PBM binding z-score [6]?
Its PBM binding z-score is 5.8.

And the PBM binding z-score [7]?
Its PBM binding z-score is 6.82.

What about the PBM binding z-score [8] of the same sequence?
The PBM binding z-score was 6.42.

What about the PBM binding z-score [9] of the same sequence?
Its PBM binding z-score is 3.66.

What about the PBM binding z-score [10] of the same sequence?
The PBM binding z-score was 5.76.

Which PBM binding z-score [1] does the source give for GGAACGAGGGTAAAGTTGATAGCATCTGTCGACG here?
The PBM binding z-score was 0.472.

What about the PBM binding z-score [2] of the same sequence?
Its PBM binding z-score is 0.494.

What about the PBM binding z-score [3] of the same sequence?
The PBM binding z-score was -0.531.

And the PBM binding z-score [4]?
Its PBM binding z-score is 0.361.

And the PBM binding z-score [5]?
Its PBM binding z-score is -0.696.

What about the PBM binding z-score [6] of the same sequence?
Its PBM binding z-score is 3.37.

What about the PBM binding z-score [7] of the same sequence?
Its PBM binding z-score is 5.63.

What about the PBM binding z-score [8] of the same sequence?
The PBM binding z-score was 6.72.

And the PBM binding z-score [9]?
Its PBM binding z-score is 4.9.

What about the PBM binding z-score [10] of the same sequence?
Its PBM binding z-score is 7.39.

For CAGCCTAGGTCAGGGTCAGTATAGGAGGAACGTT, which PBM binding z-score [1] is on record?
Its PBM binding z-score is 3.28.

And the PBM binding z-score [2]?
Its PBM binding z-score is 2.28.

And the PBM binding z-score [3]?
The PBM binding z-score was 0.154.

And the PBM binding z-score [4]?
Its PBM binding z-score is 2.3.

And the PBM binding z-score [5]?
The PBM binding z-score was -0.746.

What about the PBM binding z-score [6] of the same sequence?
The PBM binding z-score was 3.73.

What about the PBM binding z-score [7] of the same sequence?
Its PBM binding z-score is 2.37.

And the PBM binding z-score [8]?
Its PBM binding z-score is 2.52.

And the PBM binding z-score [9]?
The PBM binding z-score was 0.577.

What about the PBM binding z-score [10] of the same sequence?
The PBM binding z-score was 1.52.
